C-LANA FP – inhibitors of KSHV C-LANA binding to DNA, primary screen, biochemical, fluorescence polarization, FAM-LBS DNA, MBP-C-LANA, single point; Kaposi's sarcoma herpesvirus LANA C-terminal domain (residues 932-1162) DNA binding; inhibition, % at 9 µM; actives 0.078% (n = 340,000);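 active = highest replicate inhibition at or above 60% at 9 µM, even if other replicates fall short; inactive = all replicates below 60% inhibition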;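 also: 0% = neutral control wells and 100% = 4 µM acridine orange control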
cardiac RTF act – cardiac RTF calcium sensitivity activators, primary screen, biochemical, IANBD-TnC fluorescence, EC20 calcium; Troponin I, cardiac muscle (Homo sapiens) + Troponin T, cardiac muscle (Homo sapiens) + …; IANBD-labeled TnC RTF fluorescence at EC20 calcium; 0% EC20 calcium, 100% full calcium; activation, % at 7.2 µM; actives 0.24% (n = 340,000);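 active = activation above the mean over all tested compounds plus 3 SD, cut at about 30% in these data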;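 also: rise in fluorescence read as greater calcium sensitivity of cardiac thin filaments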
Keap1-Nrf2 PPI – Keap1-Nrf2 protein-protein interaction inhibitors, primary screen, biochemical, fluorescence polarization, single point | inhibition, % at 9.4 µM | actives 0.15% (n = 340,000) | Kelch-like ECH-associated protein 1 (Homo sapiens), Q14145 | Keap1 Kelch-Nrf2 peptide fluorescence polarization, 1536-well; in the data active = inhibition above about 12%;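 also: human Keap1 Kelch domain with fluorescein labeled Nrf2 9mer peptide probe; 0% = neutral control wells and 100% = peptide positive control; higher means more block of Keap1 binding to Nrf2 peptide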
E coli Lon inh – inhibitors of E. coli Lon protease, primary screen, biochemical, fluorescence polarization; AID 602123, 2011; actives 0.42% (n = 360,000); purified E. coli Lon protease; inhibition, % at 7.94 µM; P0A9M0; in the data active = inhibition above about 13%, passing the limit was not always enough;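 also: 0% = enzyme with probe and DMSO and 100% = no enzyme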
RTF Ca sens inh – cardiac RTF calcium sensitivity inhibitors, primary screen, biochemical, IANBD-TnC fluorescence, EC70 calcium. IANBD-labeled cardiac RTF, Ca2+ fluorescence. Troponin I, cardiac muscle (Homo sapiens) + Troponin T, cardiac muscle (Homo sapiens) + …. inhibition, % at 7.15 µM. actives 0.12% (n = 340,000);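 active = inhibition above the mean inhibition of all tested compounds plus 3 SD, cut at about 17% in these data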;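 also: assay run at fixed EC70 calcium of 1.6 mM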
LANA-H2A inh – blockers of LANA interaction with H2A/H2B – biochemical, FP readout, HTS, primary screen | actives 0.6% (n = 320,000) | inhibition, % (concentration not given with the values) | cell-free LANA-H2A/H2B peptide, fluorescence polarization; in the data active = inhibition mostly above about 10%, no sharp cut-off; inactive = mostly below about 6.7%
Target sequence (Q9QR71 whole entry, looked up): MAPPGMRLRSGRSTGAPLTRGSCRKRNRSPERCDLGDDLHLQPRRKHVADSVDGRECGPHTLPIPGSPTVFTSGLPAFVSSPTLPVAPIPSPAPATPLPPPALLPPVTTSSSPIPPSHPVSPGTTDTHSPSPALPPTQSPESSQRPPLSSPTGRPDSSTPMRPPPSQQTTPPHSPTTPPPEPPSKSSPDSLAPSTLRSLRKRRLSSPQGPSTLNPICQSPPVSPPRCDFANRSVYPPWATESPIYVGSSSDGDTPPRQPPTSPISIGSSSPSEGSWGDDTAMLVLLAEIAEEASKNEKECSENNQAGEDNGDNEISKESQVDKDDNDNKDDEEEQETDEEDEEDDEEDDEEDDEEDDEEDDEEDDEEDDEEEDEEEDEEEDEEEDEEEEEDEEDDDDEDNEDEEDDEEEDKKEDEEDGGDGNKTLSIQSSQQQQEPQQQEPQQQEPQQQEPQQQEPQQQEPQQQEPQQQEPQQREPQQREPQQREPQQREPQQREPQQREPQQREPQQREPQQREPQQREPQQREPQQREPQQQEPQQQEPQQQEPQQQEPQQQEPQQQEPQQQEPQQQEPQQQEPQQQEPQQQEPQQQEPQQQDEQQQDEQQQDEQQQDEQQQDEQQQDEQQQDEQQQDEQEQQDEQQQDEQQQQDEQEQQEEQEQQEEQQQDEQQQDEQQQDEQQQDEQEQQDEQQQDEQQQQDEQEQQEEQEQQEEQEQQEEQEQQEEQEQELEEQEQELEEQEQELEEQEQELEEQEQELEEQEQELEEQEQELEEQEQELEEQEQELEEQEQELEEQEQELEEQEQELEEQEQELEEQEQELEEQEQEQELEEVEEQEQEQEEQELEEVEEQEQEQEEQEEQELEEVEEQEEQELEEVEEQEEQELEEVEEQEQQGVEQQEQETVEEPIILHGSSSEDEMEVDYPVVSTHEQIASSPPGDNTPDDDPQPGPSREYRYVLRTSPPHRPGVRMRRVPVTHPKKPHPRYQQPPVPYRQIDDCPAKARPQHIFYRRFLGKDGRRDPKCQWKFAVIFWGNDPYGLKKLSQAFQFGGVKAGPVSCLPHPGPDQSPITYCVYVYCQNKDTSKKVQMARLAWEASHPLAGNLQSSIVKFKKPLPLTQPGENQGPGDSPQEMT
The depositor's hits bear a star; i = inactive; · = no result shown; + = active, no number. Shown are actives, neighbours in structure and some others; about 1.3% of the full set was active somewhere.

SMILES	C-LANA FP	cardiac RTF act	Keap1-Nrf2 PPI	E coli Lon inh	RTF Ca sens inh	LANA-H2A inh
COc1cccc(/C=C(/C#N)c2nc3ccccc3[nH]2)c1OC(C)C(=O)O (stereo unspecified)	-1.8	34.7*	2.8	-13.6	-0.7	-2.9
COc1ccc(N(C)C(=O)c2cc3c(s2)-c2ccccc2OC3)c(OC)c1	-1.6	-1.6	-1.5	8.1	-0.1	18.4*
O=C(CCCC(=O)Nc1ccccc1Br)N/N=C/c1c(F)cccc1Cl	-1.6	3.3	-2.7	-4.4	-1.4	1.4
CC1CCN(C(=O)CSc2nc(N)c(NC(=O)c3ccccc3)c(=O)[nH]2)CC1	-2.5	-1.0	-6.4	8.2	-2.8	47.7*
Cc1ccc(C2/C(=C(\O)c3c(C)nc4c(C)cccn34)C(=O)C(=O)N2CCN(C)C)o1 (stereo unspecified)	-1.3	6.9	-5.8	-2.7	-7.1	·
COc1cccc(/C=C(\C#N)c2nc3ccccc3[nH]2)c1OCC(=O)O	-0.3	-1.9	-3.2	-44.5	-6.7	2.1
Cc1cnc(CNC(=O)c2ccc3sc([C@H]4C[C@H](O)[C@@H](CO)O4)nc3c2)cn1	·	·	·	-1.8	·	·
COc1ccc(CC(=O)Nc2cc(S(=O)(=O)N3CCCCC3)ccc2C)cc1OC	0.8	8.6	-7.4	1.1	-6.9	-0.6
Cc1ccc(S(=O)(=O)N2[C@@H](c3ccc(Cl)cc3)C(C(=O)O)=C[C@H]2C(C)(C)C)cc1	3.2	-2.6	0.0	4.5	-2.3	+
CC(=O)c1ccc(S(=O)(=O)N(CC(=O)NC2CC2)Cc2ccc(F)cc2)cc1	0.3	-8.9	-1.7	-8.7	-10.7	·
COc1ccccc1C=C1CCc2ccccc2C1=O	·	·	·	-0.7	·	·
O=C(CSCc1cc(=O)[nH][nH]1)Nc1ccc(F)cc1	0.0	2.2	-0.5	-2.4	-6.3	18.5*
CCN(C(=O)Nc1ccccc1)c1ccccc1	-1.0	10.9	-1.8	7.5	-1.5	16.7*
CC(C)(C)c1ccc(Cn2c(=O)cnc3ccccc32)cc1	-1.4	3.1	-1.5	-3.8	-9.7	16.8*
CCOC(=O)C1C(=O)C=C(C)C(C(=O)OCC)C1c1cccc([N+](=O)[O-])c1 (stereo unspecified)	2.2	2.0	-6.2	-0.9	-9.9	27.4*
COC(=O)C1CCN(C(=O)c2ccc(SC)cc2OC)CC1	1.2	-0.1	1.4	-1.7	-5.6	12.4*
CC(C)C#Cc1ccc2c(c1)O[C@@H](CN(C)C(=O)c1cnccn1)[C@@H](C)CN([C@@H](C)CO)S2(=O)=O	·	·	·	3.3	·	·
C=CCn1c(=O)/c(=C/c2ccc(O)cc2)s/c1=C(/C#N)c1nnc2n1CCCCC2	-20.2	9.8	-4.3	-284.3	-24.0	-33.5
CS(=O)(=O)N(CC(=O)Nc1ccccc1C(=O)NCc1ccccc1)c1ccc2c(c1)OCCO2	0.5	-5.2	-2.7	-6.2	-3.0	85.9*
Cc1ccc(CN(C(=O)c2ccco2)C(C(=O)NC2CCCC2)c2cccnc2)cc1 (stereo unspecified)	0.4	6.3	2.7	-5.5	-4.4	+
COC(=O)c1ccc(CSc2nnc(C)s2)cc1	1.0	-0.8	1.6	4.0	-5.0	-1.1
CN(C)c1ccc(NC2=C([N+](=O)[O-])CS(=O)(=O)C2)cc1	0.8	16.8	-4.1	-5.0	-8.6	0.8
Oc1ccc(N=Cc2ccc(O)c(O)c2)cc1	0.9	-2.3	-0.5	6.9	-8.4	-1.6
OC1CCCC1NCc1ccnc2cc(Cl)ccc12 (stereo unspecified)	-0.9	0.7	-1.5	10.9	2.9	·
Cc1onc(-c2c(F)cccc2Cl)c1C(=O)OCC(=O)c1c[nH]c2ccccc12	2.1	2.4	-3.6	-0.4	-4.4	29.2*
SMILES	C-LANA FP	cardiac RTF act	Keap1-Nrf2 PPI	E coli Lon inh	RTF Ca sens inh	LANA-H2A inh
Cc1ccc(NC(=O)CSc2nc(N)cc(N)n2)cc1S(=O)(=O)N1CCOCC1	0.5	-0.4	0.6	7.2	-0.9	19.3*
COc1ccc(CCC2=NCCN2C(CC(C)C)c2nc3ccccc3[nH]2)cc1 (stereo unspecified)	·	·	·	-13.2	·	·
Cn1nc(C(=O)Nc2cc(Cl)ccc2N2CCCC2)c2ccccc2c1=O	-9.2	-7.6	3.3	-6.4	0.3	48.4*
CC(=O)Nc1ccc(S(=O)(=O)NCC(=O)OCC(=O)N2CCc3ccccc32)cc1	0.5	15.0	-4.1	5.0	-9.0	11.4*
CN(C)c1ccc(/C=C2\SC(N3CCCCC3)=NC2=O)cc1	1.2	39.9*	-5.0	-329.1	-75.0	-7.1
O=c1ccc2c(-c3ccccc3)c3ccc(O)cc3oc-2c1	141.8*	+	97.6*	·	i	61.2*
CCCn1c(=N)c(C#N)cc2c(=O)n3ccccc3nc21	-1.0	-4.2	-1.1	-6.6	3.8	13.1*
Cc1onc(-c2ccccc2)c1C(=O)N1CCN(c2ccccc2)CC1	-0.4	-2.9	-1.6	-1.4	-4.9	-2.5
O=C(COC(=O)COc1ccccc1)NCc1ccco1	1.3	-4.0	-1.7	-18.8	9.4	17.6*
Cc1nn(Cc2ccccc2)c(Cl)c1/C=N/NC(=O)c1cccnc1	0.0	-3.9	2.6	2.0	4.4	1.9
CSC1=NSC2=NC(=O)/C(=C/c3coc4ccccc4c3=O)C(=N)N12	23.1	287.5*	-85.9	-372.2	-253.0	0.3
COCCOC(=O)c1ccc(NC(=O)COc2ccc([N+](=O)[O-])cc2)cc1	-1.7	-3.8	0.4	-0.9	11.9	-1.9
O=C(Nc1cccc(Cl)c1)C1=CC=CN2CCS(=O)(=O)N=C12	-0.8	1.6	-1.3	-3.4	8.4	-5.9
Cn1ccc2c(-c3ccc4c(c3)OCCO4)cc3c(c21)C1CCC3C1 (stereo unspecified)	·	·	·	8.0	·	·
Cc1cc(=O)oc2cc(OCC(=O)Nc3ccc(S(=O)(=O)N(C)C)cc3)ccc12	0.0	12.2	-2.4	-0.9	1.3	-0.2
COC(=O)c1sccc1NC(=O)CSCCc1ccccn1	-1.3	1.0	1.8	-5.4	-1.5	-7.7
O=C(COC(=O)Cc1ccsc1)Nc1ccc(Br)cc1	1.4	-3.6	-1.7	-8.0	-0.7	·
COc1cc(/C=C2\CCC(C)C3=C(c4cc(OC)c(OC)c(OC)c4)C(C#N)=C(N)OC32)cc(OC)c1OC (stereo unspecified)	0.9	39.9*	-10.6	-152.6	-57.1	·

Bioassay records (PubChem)
